# Source: PubChem BioAssay (National Center for Advancing Translational Sciences (NCATS))
# An excerpt weighted towards active compounds, which were near 7.2% of everything screened.
# LASV entry inh = qHTS for Inhibitors of binding or entry into cells for Lassa Virus. Potency, µM (titrated, usually from 37.9 µM), most hits filed as inhibitors. AID 540256, 2011. Lassa virus pseudotype entry inhibition, cell reporter. hit rate 1.2% among 300,000; calls by dose curve; tested in HEK293 cells; further: nearly all actives have a fitted effect of over 50% in size
# RE007 growth inh = qHTS Assay for Inhibitors of the HIV-1 protein Vpr | S. pombe RE007 Vpr strain, BacTiter-Glo ATP luminescence, 24 h | AID 651644, 2012 | Potency, µM (highest dose often 92.2 µM), actives largely listed as inhibitors | hit rate 0.21% among 360,000; active means well fitted falling curve with a large enough effect; inconclusive means small, poorly fitted or top-dose-only effect; inactive means no such curve, though single readings can be large or run the other way; further: nearly all actives have a fitted effect of over 50% in size
#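 Fission yeast RE007 carrying one integrated HIV-1 vpr copy, seeded at OD 0.01 in PMG+AL medium with 23 nL pinned compound. Grown 24 h at 30 degrees; viability read by BacTiter-Glo luminescence after 5 min.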
# HCV inh = qHTS Assay for Inhibitors of Hepatitis C Virus (HCV). Huh7.5.1 HCVcc-Cre infection, luciferase reporter, 44 h. Potency, µM (highest dose often 41.8 µM), actives largely listed as inhibitors. hit rate 3.4% among 340,000. AID 651820, 2012
#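 1,000 cells/well; 4 h culture; + compound; + HCVcc-Cre (~0.5 moi); 44 h; luciferase substrate, RT 15 min; read 15 sec.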
# FMDV inh = High Throughput Screening for Foot and Mouth Disease Virus Antivirals; FMDV antiviral cell-based qHTS; Potency, µM (doses to about 57.9 µM), most hits filed as inhibitors; hit rate 1.2% among 410,000; AID 1159524, 2015; calls by dose curve; tested in HEK293T cells; further: read-out not given here; nearly all actives have a fitted effect of over 45% in size
# Sm TGR inh = qHTS Assay for the Inhibitors of Schistosoma Mansoni Peroxiredoxins | purified TGR, DTNB reduction, TNB absorbance 405 nm | hit rate 3% among 360,000 | AID 485364, 2010 | Potency, µM (top dose mostly 114 µM), hits mostly inhibitors; further: nearly all actives have a fitted effect of over 60% in size
#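 First, TGR (20 nM dispensed) and NADPH were mixed with compound. Second, a 15 min room-temperature incubation followed. Third, further NADPH and then DTNB were added to start the reaction. Finally, TNB absorbance was monitored kinetically.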
# MARV entry inh = qHTS for inhibitors of binding or entry into cells for Marburg Virus; Potency, µM (doses to about 37.8 µM), hits mostly inhibitors; hit rate 1.8% among 300,000; AID 540276, 2011; Marburg virus pseudotyped entry inhibition, cell reporter; calls by dose curve; tested in HEK293 cells
# Numbers stand for hits; n = inactive; u = inconclusive; x = not tested or not shown; [ ] = remark or other dose. Unless noted, the call rests on the fitted dose curve; in most records, active means well fitted curve in the direction sought with a large enough effect; inconclusive means small, poorly fitted or top-dose-only effect, or another doubt; inactive means no such curve, though single readings can be large; an effect the other way counts as inactive or inconclusive.
SMILES,LASV entry inh,RE007 growth inh,HCV inh,FMDV inh,Sm TGR inh,MARV entry inh
C[C@H](CO)N1C[C@H](C)[C@@H](CN(C)C(=O)Nc2ccccc2)Oc2c(NS(=O)(=O)c3cn(C)cn3)cccc2C1=O,x,n,n,n,x,x
CCCCNc1c(-c2cccc(-c3ccc(OC)cc3)c2)nc2ccc(C)cn12,x,u,u,28µM,n,x
Cc1csc(SCC(=O)c2cc(C)n(Cc3cccs3)c2C)n1,0.79µM,n,10µM,11µM,n,0.5µM
Cc1cc(N2CCN(c3cccc(C(F)(F)F)c3)CC2)n2ncnc2n1,n,n,n,n,n,n
Cc1ccc(CCNC(=O)c2sc3ncccc3c2-n2cccc2)cc1,n,x,x,n,n,x
COc1ccc(C2=NCC(=O)N(CC(=O)NCc3ccco3)c3sc4c(c32)CCCC4)cc1,n,n,u,x,u,u
Cc1ccsc1C1NC(=O)c2c(sc3c2CCCC3)N1 (configuration not stated),n,u,n,n,35µM,u
CN(C)CCCN(C(=O)c1ccc(Br)s1)c1nc2ccc(F)cc2s1,n,x,x,n,n,x
COc1ccc(Nc2cc(C)nc3ccc(OC)cc23)cc1,u,n,u,n,n,u
C[C@H](CO)N1C[C@H](C)[C@@H](CN(C)C(=O)Nc2ccc(C(F)(F)F)cc2)Oc2c(NS(=O)(=O)c3cn(C)cn3)cccc2C1=O,x,n,2.8µM,n,x,x
COc1ccc(-n2ncc(C(=O)Nc3ccc4c(c3)OCCO4)c2C2CCN(C(=O)OC(C)(C)C)CC2)cc1,u,x,x,n,n,x
Cc1cccnc1-c1cccc2c1OC(CNC(=O)/C=C/c1cccs1)C2 (configuration not stated),x,x,x,n,x,x
CCCCOc1ccc(C(=O)OC2CC(C)N(C)CC2C)cc1 (configuration not stated),n,n,4.5µM,n,n,u
Cc1cc2nn(-c3ccc(F)cc3)nc2cc1NC(=O)c1cc(Cl)ccc1Cl,n,x,x,n,n,u
CC(C)Cn1cc(-c2cccc3nccn23)cn1,x,n,x,n,x,x
COc1ccc(C)cc1NC(=O)c1ccc(CN2CCN(c3ccccc3)CC2)cc1,u,x,u,u,n,u
O=C(/C=C/c1ccco1)Nc1ccc(Cl)c(S(=O)(=O)N2CCOCC2)c1,x,n,10µM,22µM,8.9µM,x
COc1ccc(-n2nc(C(=O)NCCc3ccc(OC)c(OC)c3)c3c4ccccc4n(C)c3c2=O)cc1Cl,u,x,x,u,n,u
CCN(C(=O)COC(=O)/C=C/c1cccc(Br)c1)C1CCS(=O)(=O)C1 (configuration not stated),n,n,n,u,n,u
N#CC(C#N)[C@@H](c1ccsc1)c1c(-c2ccccc2)[nH][nH]c1=O,x,x,x,x,x,n
c1cncc(-c2nc(-n3ccnc3)c3ccccc3n2)c1,x,x,x,n,x,x
CCCCNc1c2c(nc3c(-c4ccccc4)c(C)nn13)CCC2,n,n,n,n,n,n
Cc1c(C(=O)N2CCCC2)sc2ncnc(NCCc3ccccn3)c12,x,x,x,n,x,x
COc1ccc(-c2csc(Nc3ccc(S(N)(=O)=O)cc3)n2)cc1,u,n[3.69 µM],5µM,u,n,n
CC1(C)CC(=O)c2sc(NC(=O)CCS(=O)(=O)c3ccccc3)nc2C1,x,n,u,n,n,x
SMILES,LASV entry inh,RE007 growth inh,HCV inh,FMDV inh,Sm TGR inh,MARV entry inh
CC(=O)c1ccc(NC(=O)CCCSc2nc(-c3ccco3)cc(C(F)(F)F)n2)cc1,n,x,x,n,n,n
COC(=O)c1cc2c(cc1NC(=O)c1c(C)nn(-c3ccc(C)cc3)c1-n1cccc1)OCO2,n,x,x,n,n,x
CCOC(=O)c1cc(-c2ccc(N3CCOCC3)cc2)nn1-c1ccc(F)cc1F,u,n,11.2µM,n,n,n
[O-][n+]1cccc2c(Br)cc(Br)c(O)c21,n,u,n,n,7.94µM,n
C[C@@H](O)[C@H]1C(=O)N2C(C(=O)O)=C(SCCN=CN)C[C@H]12,n,x,x,x,x,n
CCC12C(=O)C(CC)(C(c3ccccc3)=C1c1ccccc1)[C@@H]1C(=O)N(c3ccccc3)C(=O)C12 (some centres not stated),n,n,14µM,n,n,u
COC(=O)CN1CCN(C(c2ccccc2)c2ccccc2)CC1,n,n,n,n,45µM,u
CC1=C(c2ccc(Cl)cc2)[N+](=O)C(C)(C)N1[O-],n,n,n,n,20µM,n
Cc1cc(C)n(Cc2cccc(C(=O)NCC3Cc4cccc(-c5ncccn5)c4O3)c2)n1 (configuration not stated),x,x,x,n,x,x
Cc1cc2c(s1)c(C=O)c(C(=O)NCc1ccccc1F)n2C,x,x,x,x,n,x
COc1ccc(OC)c(NC(=O)CSc2nc(C)cs2)c1,n,n,25µM,x,n,n
Cc1ccc2oc(C(Cl)(Cl)Cl)cc(=O)c2c1,n,n,u,x,n,11.6µM
Cc1ccc(S(=O)(=O)N(C)C[C@@H]2Oc3ccc(NS(=O)(=O)c4ccccc4)cc3CC(=O)N([C@@H](C)CO)C[C@H]2C)cc1,x,n,0.56µM,n,x,x
CCCCCCCCCn1ccc(=N)cc1,u,u,0.0398µM,20µM,n,u
COc1cc(CN2CCN(CCCc3ccccc3)C(CCO)C2)cc(OC)c1O (configuration not stated),x,n,n,n,20µM,x
O=C(Cc1c[nH]c2ccccc12)Nc1nnc(C2CC2)s1,3.5µM,u,n,n,n,u
CCOC(=O)c1ccc(-n2c(CCC(=O)O)ccc2-c2cccs2)cc1,n,u,n,n,5.6µM,n
O=C(CSc1nc2c([nH]c3ccccc32)c(=O)n1-c1ccccc1)Nc1ccc2c(c1)OCO2,n,x,x,n,n,x
Cc1ccc(OCc2nc3ccccc3n2CCOc2ccc(Cl)cc2)cc1,n,x,x,n,n,u
O=C(c1cnn2c(C(F)(F)F)cc(-c3ccco3)nc12)N1CCc2ccccc2C1,u,n,u,n,12.6µM,u
CC(=O)Nc1ccc(SCC(=O)c2cc(C)n(-c3ccccc3F)c2C)cc1,u,n,u,u,n,6.5µM
COc1ccc2cc(-c3cc(C(=O)OCC(=O)NC4CCS(=O)(=O)C4)c4ccccc4n3)ccc2c1 (configuration not stated),3.55µM,n,u,n,n,3.16µM
CC(=O)OCC1=C(C(=O)O)N2C(=O)[C@@H](NC(=O)Cc3ccccc3)[C@H]2SC1,x,n,n,u,x,x
CCOC(=O)Cn1c(=O)n(-c2ccccc2OC)c2nc(-c3ccccc3C)nc(C(N)=O)c21,n,x,x,n,n,x
Cc1ccccc1OCC(=O)Nc1ccc2nc(SCC(=O)N3CCOCC3)sc2c1,n,x,x,28µM,n,n
CC#CCN1C(=O)N(C)C(c2ccccc2)C(C(=O)OC)=C1C (configuration not stated),x,x,x,x,x,n
Cc1ccc(C)c(OCC(=O)Nc2ccc3c(c2)OCO3)c1C,u,n,11µM,n,n,u
